Source: PubChem BioAssay (several laboratories)
Hsp90 block: tumor Hsp90 inhibitors, primary screen, cell lysate, fluorescence polarization, NCI-N417 lysate; Cy3B-geldanamycin FP displacement; inhibition, % at 30 µM; actives 0.35% (n = 64,000);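 active = inhibition above 50%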;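 note: 0% = tracer plus lysate wells and 100% = tracer alone without lysate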
Cdc25B inh: inhibitors of Cdc25B phosphatase catalytic domain, primary screen, biochemical, OMFP fluorescence. recombinant Cdc25B, OMFP fluorescence Ex485/Em525. inhibition, %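 (compounds tested at 10 µM final in the well)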. actives 0.1% (n = 65,000); in the data active = inhibition above about 50%
BAP1 block: inhibitors of BAP1 deubiquitinase, primary screen, biochemical, Ub-AMC fluorescence, kinetic. recombinant BAP1, Ub-AMC hydrolysis fluorescence kinetic; hits give low values. calls only at 20 µM. actives 0.48% (n = 72,000). AID 436, 2006;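 active = activity remaining at or below 50% of control, provided the compound also passes the data quality filters; inactive = the rest, including low values that fail the filters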;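 note: 100% = DMSO wells rate and 0% = substrate alone blank rate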
HePTP inhibitor: inhibitors of human HePTP phosphatase, primary screen, biochemical, absorbance, leukemia target. Tyrosine-protein phosphatase non-receptor type 7 (Homo sapiens), P35236. recombinant HePTP phosphatase activity, OD absorbance. inhibition, % at 20 µM. actives 0.64% (n = 110,000); in the data active = inhibition above about 50%; inconclusive = no clear call, values can overlap the other calls;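 note: plate controls were vehicle for no effect and reference inhibitor for full effect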
Target sequence (P35236 whole entry, looked up): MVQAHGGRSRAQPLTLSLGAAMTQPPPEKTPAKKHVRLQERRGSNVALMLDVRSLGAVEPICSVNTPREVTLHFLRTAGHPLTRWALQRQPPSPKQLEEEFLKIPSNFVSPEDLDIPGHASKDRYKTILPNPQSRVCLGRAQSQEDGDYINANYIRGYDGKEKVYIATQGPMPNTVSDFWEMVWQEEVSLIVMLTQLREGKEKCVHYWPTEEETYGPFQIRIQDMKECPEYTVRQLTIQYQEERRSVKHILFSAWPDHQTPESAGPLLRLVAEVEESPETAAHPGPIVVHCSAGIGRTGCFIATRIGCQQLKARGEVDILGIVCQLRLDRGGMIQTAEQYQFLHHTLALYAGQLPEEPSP
DUSP1 inh: MKP-1 phosphatase inhibitors, primary screen, biochemical, in vitro | Dual specificity protein phosphatase 1 (Homo sapiens), P28562 | recombinant MKP-1, OMFP hydrolysis fluorescence | inhibition, %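 (compounds tested at a single concentration somewhere between 10 and 100 µM)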 | actives 0.15% (n = 65,000);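 active = inhibition above about 50%, limit read from the data; inconclusive = inhibition over screen mean plus 3 SD, below that limit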;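 note: 0% = DMSO max control wells and 100% = wells with enzyme stopped by NaOH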
BAP1 inh conf: BAP1 deubiquitinase inhibitors, hit retest, confirmation, orthogonal assay, biochemical, Ub-ethyl ester substrate, HPLC readout; shares compounds with BAP1 block; % of control activity, % at 20 µM; actives 8% (n = 310); purified BAP1, Ub-ethyl ester hydrolysis; hits give low values;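 active = percent of control activity at or below 60%; inconclusive = HPLC trace unusable from injection failure or solvent front hiding peaks; inactive = the rest, plus ubiquitin peak ratio over a set limit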
Numbers without * were called inactive. In the library only some 1.1% were active in any assay of this set; here they are far more common.

O=C(Nc1ccc(N2CCN(C(=O)c3ccco3)CC2)c(Cl)c1)c1c(F)c(F)c(F)c(F)c1F was read as Hsp90 block -2, Cdc25B inh -8, BAP1 block active, HePTP inhibitor 0, DUSP1 inh 9 and BAP1 inh conf inconclusive.
For Cc1cccc(Cc2cnc(N)s2)c1 the results were HePTP inhibitor -1.
For COc1ccc(OC)c(NC(=O)c2cc3n(n2)C(C(F)(F)F)CC(c2ccc4c(c2)OCO4)N3)c1 (stereo unspecified) the results were Hsp90 block 2, Cdc25B inh -5, BAP1 block active, HePTP inhibitor -4, DUSP1 inh 24 and BAP1 inh conf 102.
COc1ccc(-c2nnc(SCC(=O)Nc3cccc(Cl)c3)o2)cc1 was read as Hsp90 block -2, Cdc25B inh -1, BAP1 block active, HePTP inhibitor 0, DUSP1 inh 2 and BAP1 inh conf 109.
Screening O=c1/c(=C\c2ccccc2C(F)(F)F)sc2nc3ccccc3n12 returned HePTP inhibitor 0.
Screening Nc1c(C(=O)c2ccc(Br)s2)oc2ccccc12 returned Hsp90 block 0, Cdc25B inh -4, BAP1 block active, HePTP inhibitor 5, DUSP1 inh 13 and BAP1 inh conf 81.
`COc1ccc(NC(=O)Cn2nnc(-c3ccccc3F)n2)cc1` gave Hsp90 block -7, Cdc25B inh -16, BAP1 block inactive, HePTP inhibitor 8 and DUSP1 inh -14.
For Cc1cc2ncn(CC(=O)N3CCOCC3)c2cc1C the results were HePTP inhibitor 5.
COc1cc(/C=N/N2CCN(Cc3ccc(C)cc3)CC2)cc(OC)c1O was read as HePTP inhibitor -4.
Screening CCOC(=O)c1sc2nc(NC(=O)COc3ccccc3)sc2c1C returned Hsp90 block -3, Cdc25B inh 5, BAP1 block active, HePTP inhibitor -2, DUSP1 inh 5 and BAP1 inh conf 78.
Screening CC(=O)c1cccc(NC(=S)Nc2ccccc2)c1 returned HePTP inhibitor -13.
Screening Cc1ccc2[nH]c(=O)c(CN(CCO)Cc3nnnn3CCc3ccccc3)cc2c1 returned Hsp90 block -4, Cdc25B inh 17, BAP1 block inactive, HePTP inhibitor 4 and DUSP1 inh 18.
Cc1cc(C)c(OCC(O)CNC(C)(C)CC(C)(C)C)c(C)c1 (stereo unspecified) was read as BAP1 block inactive.
`O=C(CC1S/C(=N\N=C\c2ccco2)NC1=O)Nc1cccc(Cl)c1Cl` (stereo unspecified) gave HePTP inhibitor 9.
Screening Cc1ccc2cc3c(NC(=O)c4ccco4)nn(CC(C)C)c3nc2c1 returned Hsp90 block -3, Cdc25B inh 1, BAP1 block active, HePTP inhibitor -1, DUSP1 inh -19 and BAP1 inh conf 109.
O=C(NC(Nc1ccc(Br)cc1)C(=O)c1ccccc1)c1ccco1 (stereo unspecified) was read as HePTP inhibitor -3.
For COc1ccc(C)cc1NC(=O)CN1CCN(S(=O)(=O)c2ccc(C(C)C)cc2)CC1 the results were Hsp90 block 1, Cdc25B inh -14, BAP1 block active, HePTP inhibitor 5, DUSP1 inh 0 and BAP1 inh conf 111.
O=C(CN1C(=O)/C(=C/c2ccccc2Cl)SC1=S)Nc1cccc(C(=O)O)c1 was read as HePTP inhibitor -14.
`CC(=O)[C@@H]1[C@@H]2C(=O)N(Cc3ccccc3)C(=O)[C@@H]2C2c3ccccc3C=CN21` (stereo partly specified) gave Hsp90 block -2, Cdc25B inh 5, BAP1 block inactive, HePTP inhibitor 10 and DUSP1 inh 28.
For O=C(N/N=C/c1cc(Br)cc(I)c1O)c1cccc([N+](=O)[O-])c1 the results were HePTP inhibitor -29.
`CCOC(=O)C1=C(C)NC2=C(C(=O)CC(c3ccc(Cl)cc3)C2)C1c1ccc(N(CC)CC)cc1` (stereo unspecified) gave BAP1 block inactive.
`CCc1cc2cc3c(cc2nc1SCC(=O)Nc1cc(C)on1)OCO3` gave Hsp90 block -3, Cdc25B inh 14, BAP1 block active, HePTP inhibitor -4, DUSP1 inh -12 and BAP1 inh conf 93.
For CCOc1cc2[nH]c(=S)n(CCCCC(=O)NCc3ccco3)c(=O)c2cc1OCC the results were Hsp90 block -2, Cdc25B inh -9, BAP1 block active, HePTP inhibitor 10, DUSP1 inh 25 and BAP1 inh conf 90.
Screening CC(=O)Nc1ccc(S(=O)(=O)Nc2c(C)cc(C)cc2C)cc1 returned HePTP inhibitor 6.
COc1ccc(Cn2nnnc2C(c2cc3cc(C)ccc3[nH]c2=O)N2CCOCC2)cc1 (stereo unspecified) was read as Hsp90 block -3, Cdc25B inh -3, HePTP inhibitor 1 and DUSP1 inh 18.
For COC(=O)c1cc2nc(-c3ccc(OC)c(OC)c3)cc(C(F)(F)F)n2n1 the results were Hsp90 block -3, Cdc25B inh -22, BAP1 block active, HePTP inhibitor 6, DUSP1 inh 10 and BAP1 inh conf 129.
Screening O=C(CN1C(=O)c2cccc3cccc(c23)C1=O)N1CCN(CCN2C(=O)C3C4C=CC(C4)C3C2=O)CC1 (stereo unspecified) returned HePTP inhibitor 5.
Screening CCOC(=O)c1oc2ccc3c(c2c1C)C(=O)CC1(CCN(C(=O)OCC)CC1)O3 returned Hsp90 block 0, Cdc25B inh -15, BAP1 block active, HePTP inhibitor 0, DUSP1 inh 29 and BAP1 inh conf 84.
CCN(CC)CCN1C(=O)C(O)=C(C(=O)/C=C/c2ccccc2)C1c1ccccc1Cl (stereo unspecified) was read as HePTP inhibitor -4.
CN(CC(=O)N1CCN(c2ccc(F)cc2)CC1)S(=O)(=O)c1ccc(F)cc1 was read as Hsp90 block -2, Cdc25B inh -11, BAP1 block active, HePTP inhibitor 14, DUSP1 inh 2 and BAP1 inh conf 137.
